Reference: the supplement of paper PMC6555819

Experiments:
Test in all cases: PBM binding z-score (relative to random genomic background probes); higher = stronger binding; sequences stand for … in GC…GCGATTGACAGCGTAGAATGAAGG
[1] = test system: FXR:RXRa (NR concentration 270 nM, RXRa partner concentration 90 nM)
In short: (§1)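 Each nuclear receptor dimer, without ligand, was incubated for 1 h on custom Agilent 4×180K protein-binding microarrays. Binding was detected with antibodies against each partner (one per run), and scanned fluorescence was regression-normalized. The binding z-scores are referenced to random human genomic background probes.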

[2] = test system: LXRa:RXRa (NR concentration 270 nM, RXRa partner concentration 90 nM)
In short: as §1

[3] = test system: LXRa homodimer (NR concentration 270 nM)
In short: as §1

[4] = test system: LXRb:RXRa (NR concentration 270 nM, RXRa partner concentration 90 nM)
In short: as §1

[5] = test system: LXRb homodimer (NR concentration 270 nM)
In short: as §1

[6] = test system: PPARa:RXRa (NR concentration 270 nM, RXRa partner concentration 90 nM)
In short: as §1

[7] = test system: PPARg:RXRa (NR concentration 180 nM, RXRa partner concentration 90 nM)
In short: as §1

[8] = test system: PPARg:RXRa 270nM:90nM, anti-RXR (NR concentration 270 nM, RXRa partner concentration 90 nM)
In short: as §1

[9] = test system: PPARg:RXRa 30nM:10nM, anti-RXR (NR concentration 30 nM, RXRa partner concentration 10 nM)
In short: as §1

[10] = test system: PPARg:RXRa 90nM:30nM, anti-RXR (NR concentration 90 nM, RXRa partner concentration 30 nM)
In short: as §1

Sequence | PBM binding z-score [1] | PBM binding z-score [2] | PBM binding z-score [3] | PBM binding z-score [4] | PBM binding z-score [5] | PBM binding z-score [6] | PBM binding z-score [7] | PBM binding z-score [8] | PBM binding z-score [9] | PBM binding z-score [10]
TCTATTAGTTGATTAAGGCAACCGAAACAGCGGA | 0.785 | 0.541 | 0.0619 | 0.645 | 0.994 | 0.614 | 0.172 | 2.06 | 3.75 | 2.99
TCTATTAGTTGAAGGGCAACAGACGAGTCCGTTT | 0.85 | 0.613 | 0.367 | 0.805 | 0.326 | 0.993 | 0.441 | 2.09 | 3.73 | 2.9
AGAATGAGGTTATTAAGATCGGGGAATTGCGGTC | 1.39 | 1.31 | 0.0422 | 1.14 | 0.139 | 2.39 | 0.982 | 1.43 | 0.253 | 0.888
CCTACTGGGCCAAAAAGGTCTTTGATGCCGATAA | -0.753 | -0.556 | -0.512 | -0.343 | -1.15 | 0.669 | 0.196 | 1.01 | -0.425 | 0.203
TCTATTAGTTGAAGGACAACCGACGAGTCCGTTT | 0.875 | 0.862 | 0.762 | 0.67 | 0.653 | 0.754 | 0.353 | 2.04 | 4.25 | 3.08
ACTAGTTAGTCAGCTGAGGTCACACACAATTCGG | 2.63 | 3.5 | 2.52 | 3.72 | 0.931 | 3.87 | 1.72 | 1.98 | 0.769 | 1.49
ATATGTATGTTATCGGGTCATTCAGTTTGCGCAT | 1.97 | 2.23 | 0.86 | 2.38 | 1.09 | 3.32 | 2.67 | 2.71 | 0.938 | 2.09
ATCGAAAGGTCCTGAGGTGAGTATACAGAAAGGC | 0.12 | 0.275 | -0.698 | 0.248 | -0.388 | 1.21 | 0.686 | 0.415 | 0.534 | 1.08
ACAGACAGGTGATTAAGGTAACTCAGGCTATCAT | 0.396 | 0.0407 | -0.11 | -0.0714 | -0.205 | 0.176 | 0.468 | 0.0075 | 0.0784 | 0.0739
AGAATGTGGTTATTAAGATCAGGGAATTGCGGTC | 0.0647 | -0.0146 | 0.00993 | -0.0352 | 0.111 | -0.0476 | 0.144 | 0.078 | -0.037 | 0.417
ATCTCTAGGTAAAGATAGTTCGGTGAATGCAAAT | 0.128 | 1.18 | 0.268 | 0.0902 | 0.531 | 0.121 | 0.266 | 0.307 | 0.192 | 0.213
CCTAGCTGGCCAGGGTCACTCAAGCATTTCGCTT | 1.96 | 1.65 | -0.664 | 1.94 | -1.02 | 2.99 | -0.0183 | 1.17 | -0.834 | -0.172
